# According to the supplement of paper PMC10127200:
# Where a name gives a salt, the structure may show the parent alone.
# Legend:
# Assay in all cases: Euclidean distance of Cell Painting phenotypic profile (signed KS, 77 features) to DMSO centroid (dimensionless distance); 5 or 10 uM (library dependent); higher = stronger phenotypic change vs DMSO (phenoactivity)
# Details in all cases: 48 h
# 786-O = test system: 786-O
# Outline: (§1)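 Five cancer lines and a healthy fibroblast line received library compounds at 10 or 5 uM (library-dependent, 0.1% DMSO final) for 48 h. Stained cells were imaged confocally at 20X (9 fields/well). Harmony extracted 77 features, each scored as a signed Kolmogorov-Smirnov statistic against same-plate vehicle wells. Profiles were plate-position corrected, correlation-weighted and replicate-averaged at the top dose. Phenoactivity is the Euclidean distance from each profile to the median vehicle profile.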
# A549 = test system: A549
# Outline: as §1
# DU145 = test system: DU145
# Outline: as §1
# FB = test system: FB
# Outline: as §1
# HEPG2 = test system: HEPG2
# Outline: as §1
# OVCAR4 = test system: OVCAR4
# Outline: as §1
Compound,Euclidean distance (786-O),Euclidean distance (A549),Euclidean distance (DU145),Euclidean distance (FB),Euclidean distance (HEPG2),Euclidean distance (OVCAR4)
N#Cc1cc(NC(=O)C(=O)O)c(Cl)c(NC(=O)C(=O)O)c1 [Lodoxamide Tromethamine],1.61,1.34,0.792,1.06,0.894,1.01
CCCC(=O)Nc1cccc(NC(=O)c2ccccc2Br)c1,1.43,1.02,1.04,1.14,1.27,0.946
CCCCc1nc(-c2ccc(OCCCN(CC)CC)cc2)cn1-c1ccc(Oc2ccc(Cl)cc2)cc1 [Azeliragon],6.58,4.65,0.73,3.3,1.05,1.71
COc1cc2c(cc1OC)-c1cc3ccc(OC)c(OC)c3c[n+]1CC2 [Palmatine],0.525,0.996,0.565,0.73,1.18,0.631
Cc1c(-c2ccccc2)oc2c(C(=O)OCCN3CCCCC3)cccc2c1=O [Flavoxate HCl],0.908,2.27,1.73,2.91,0.927,1.61
CC(C)(c1ccc(O)cc1)c1ccc(O)cc1 [Bisphenol A],0.955,1.21,0.773,0.78,0.694,0.934
CN(C)CCC=C1c2ccccc2C(C)(C)c2ccccc21 [Melitracen hydrochloride],1.33,1.82,2.27,2.65,1.5,1.37
CCn1cc(C(=O)O)c(=O)c2cc(F)c(N3CCN(C)CC3)cc21 [Pefloxacin Mesylate Dihydrate],1.52,1.04,0.855,0.707,0.635,1.07
COc1c(-c2ccc3cc(NS(C)(=O)=O)ccc3c2)cc(-n2ccc(=O)[nH]c2=O)cc1C(C)(C)C [Dasabuvir(ABT-333)],1.78,1.78,1.27,1.48,1.05,1.42
c1cncc(CN2CCC(n3ncc4c(N5CCOCC5)nc(-c5ccc6[nH]ccc6c5)nc43)CC2)c1,4.57,4.67,4.08,4.59,3.78,3.57
Cc1cc2c(F)c(Oc3ncnn4cc(OC[C@@H](C)O)c(C)c34)ccc2[nH]1,2.22,1.25,1.36,1.71,1.24,1.6
C=CC(=O)Nc1cccc(Nc2nc(Nc3ccc(N4CCN(C(C)=O)CC4)cc3OC)ncc2C(F)(F)F)c1,1.04,0.866,0.799,1.01,0.62,0.883
O=P(O)(O)C(O)(Cn1ccnc1)P(=O)(O)O [Zoledronic Acid],0.951,1.23,0.9,1.37,2.13,1.11
Cc1cc(Nc2cc(CN3CCOCC3)c3nc(C)c(Cc4ccc(Cl)cc4F)n3n2)n[nH]1,3.25,3.37,2.63,1.71,2.95,3.19
COc1ccc([C@]2(C#N)CC[C@@H](C(=O)O)CC2)cc1OC1CCCC1 [Cilomilast],1.31,0.842,1.35,1.14,1.3,1.53
Nc1nc(=O)[nH]cc1F [Flucytosine],1.25,1.12,0.998,1.16,0.392,0.975
CN1CCC(=C2c3ccccc3C=Cc3ccccc32)CC1 [Cyproheptadine hydrochloride],0.781,1.06,1.24,1.89,2.26,0.968
C[S+](CC[C@H](N)C(=O)[O-])C[C@H]1O[C@@H](n2cnc3c(N)ncnc32)[C@H](O)[C@@H]1O (stereo partly drawn) [Ademetionine],0.708,1.02,0.772,0.885,0.304,0.658
CCS(=O)(=O)N1CC(CC#N)(n2cc(-c3ncnc4[nH]ccc34)cn2)C1,1.86,0.875,1.45,1.57,0.589,0.899
COC(=O)CCC(=O)CN [Methyl Aminolevulinate Hydrochloride],1.52,0.774,0.717,0.88,0.566,1.34
O=C(O)CCCN1CCC(O[C@@H](c2ccc(Cl)cc2)c2ccccn2)CC1 [Bepotastine],0.883,0.582,0.573,0.639,0.595,0.955
CC(S)C(=O)NCC(=O)O (stereo not drawn) [Tiopronin],1.57,0.822,1.09,0.869,2.07,1.32
CCOC(=O)/C=C(C)/C=C/C=C(C)/C=C/c1c(C)cc(OC)c(C)c1C [Etretinate],0.891,0.993,1.22,1.15,1.14,1.85
NCC(=O)CCC(=O)O [5-Aminolevulinic acid HCl],1.2,0.994,1.81,1.12,1.61,2

Compound,Euclidean distance (786-O),Euclidean distance (A549),Euclidean distance (DU145),Euclidean distance (FB),Euclidean distance (HEPG2),Euclidean distance (OVCAR4)
CC(C)(OCc1nn(Cc2ccccc2)c2ccccc12)C(=O)O [Bindarit],0.377,0.614,0.791,0.934,0.939,0.825
COc1ccc(/C=C\c2cc(OC)c(OC)c(OC)c2)cc1O [Combretastatin A4],3.46,3.33,3.91,2.81,4.14,2.83
O=C(/C=C/c1ccc(O)c(O)c1)O[C@H](Cc1ccc(O)c(O)c1)C(=O)O [Rosmarinic acid],0.778,0.874,0.818,0.847,0.532,0.722
CCCCCCCC(=O)N[C@H](CN1CCCC1)[C@H](O)c1ccc2c(c1)OCCO2 [Eliglustat],0.75,1.58,1.05,1.48,1.2,1.06
O=C1c2ccc(Nc3ccc(F)cc3F)cc2CCc2ccc(OC[C@H](O)CO)cc21 [Skepinone-L],1.06,1.85,1.78,2.05,0.828,1.31
Nc1ccc(S(=O)(=O)Nc2ncccn2)cc1 [Sodium sulfadiazine],1.29,0.966,1.5,1.52,0.727,1.12
NS(=O)(=O)c1ccccc1 [Benzenesulfonamide],1.16,0.87,1.05,1.27,0.909,0.962
COC(=O)C1=C(C)NC(C)=C(C(=O)OC2CCCN(Cc3ccccc3)C2)C1c1cccc([N+](=O)[O-])c1 (stereo not drawn) [Benidipine HCl],1.39,0.86,0.823,0.926,0.713,1.45
O=C(O)c1cc(=O)c2c(OCC(O)COc3cccc4oc(C(=O)O)cc(=O)c34)cccc2o1 [Disodium Cromoglycate],0.952,0.486,1.78,1.02,0.769,1.05
CC(C)C[C@H](NC(=O)[C@H](CCc1ccccc1)NC(=O)CN1CCOCC1)C(=O)N[C@@H](Cc1ccccc1)C(=O)N[C@@H](CC(C)C)C(=O)[C@@]1(C)CO1 [Carfilzomib (PR-171)],5.78,4.54,5.77,0.729,4.79,5.41
Cn1cc(-c2ccc3nnc(Sc4ccc5ncccc5c4)n3n2)cn1,1.56,2.02,1.64,0.87,0.766,0.987
COc1cc(O)c(C(=O)Nc2nc(C(=O)NCCN(C(C)C)C(C)C)cs2)cc1OC [Acotiamide],1.22,0.413,0.881,0.785,0.356,0.831
Cc1oc(=O)oc1CN1CCN(c2cc3c(cc2F)c(=O)c(C(=O)O)c2n3C(C)S2)CC1 (stereo not drawn) [Prulifloxacin (NM441. AF 3013)],1.38,0.71,0.968,0.785,1.9,0.841
CC(C)(C)C#Cc1cc(N(C(=O)[C@H]2CC[C@H](C)CC2)[C@H]2CC[C@H](O)CC2)c(C(=O)O)s1 [VX-222 (VCH-222. Lomibuvir)],0.681,0.474,1.14,0.678,2.05,0.601
Clc1ccc(Nc2nnc(Cc3ccncc3)c3ccccc23)cc1 [Vatalanib (PTK787) 2HCl],1.01,1.05,1.47,1.53,1.42,1.29
Cc1cccc(CC(=O)N2CCc3c2ccc(-c2cn(C)c4ncnc(N)c24)c3F)n1,1.25,2.13,1.84,1.96,1.24,1.35
CCCc1ncc(C[n+]2ccccc2C)c(N)n1 [Amprolium HCl],1.47,0.883,1.08,1.27,0.679,1.39
C[C@H]1COC2=C1C(=O)C(=O)c1c2ccc2c1CCCC2(C)C [Cryptotanshinone],1.53,2.51,1.48,1.17,1.25,1.31
O=C(O[C@H]1CN2CCC1CC2)N1CCc2ccccc2[C@@H]1c1ccccc1 [Solifenacin succinate],1.31,1.56,1.17,2.68,2.17,1.98
Cc1ccc(CNc2ncnc3ccc(-c4ccc(CO)o4)cc23)o1,1.8,1.95,1.67,1.25,2.04,1.67
C[C@H]1CN(C[C@H](Cc2ccccc2)C(=O)NCC(=O)O)CC[C@@]1(C)c1cccc(O)c1 [Alvimopan dihydrate],0.875,0.429,1.89,0.594,0.342,0.96
NCC[C@H](O)C(=O)N[C@@H]1C[C@H](N)[C@@H](O[C@H]2O[C@H](CN)[C@@H](O)[C@H](O)[C@H]2O)[C@H](O)[C@H]1O[C@H]1O[C@H](CO)[C@@H](O)[C@H](N)[C@H]1O [Amikacin disulfate],1.64,0.597,0.666,0.868,0.695,0.989
COc1ccc(CC(C)(C)NC[C@H](O)c2cc(O)cc3c2OCC(=O)N3)cc1 [Olodaterol hydrochloride],1.07,0.364,1.21,1.12,0.379,1.1
CC(C)[C@H]1C(=O)N[C@@H](CCCNC(=N)N)C(=O)NCC(=O)N[C@@H](CC(=O)O)C(=O)N[C@H](Cc2ccccc2)C(=O)N1C [Cilengitide],2.25,1.28,0.875,1.15,4.37,2.86
